Measured values: PubChem BioAssay (NCATS)
Records with an inconclusive call do not appear. A call without a number means that no potency is given here. The source made the active and inactive calls. The call rests on the fitted dose curve; in most records, active means well fitted inhibition curve with a large enough effect; inconclusive means small, poorly fitted or top-dose-only effect; inactive means no such curve, though single readings can be large or run the other way.

These compounds were tested on Zika virus NS2B-NS3 protease (linked construct) (assay: Primary screen NINDS Rhodamine qHTS for Zika virus inhibitors (AID 1347160; further: nearly all actives have a fitted effect of over 55% in size)). Details: purified NS2B-NS3 protease, Rhodamine110 substrate fluorescence; series mostly up to 57.1 µM.
How it was run: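 Rhodamine110-peptide cleavage (1.5 µM substrate) by 25 nM linked NS2B-NS3 enzyme at pH 8.0 (Tris, Tween 20), after 15 min RT preincubation with compounds; 15-min fluorescence change normalized to controls and Hill-fitted.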
Potency means the concentration at half of the fitted maximal effect.

Compound	Potency
CCC[C@@H]1C[C@@H](C(=O)N[C@@H]([C@H]2O[C@H](SC)[C@H](OP(=O)(O)O)[C@@H](O)[C@H]2O)[C@H](C)Cl)N(C)C1	inactive
OC[C@H]1O[C@@H](Oc2cc(O)cc(/C=C/c3ccc(O)cc3)c2)[C@H](O)[C@@H](O)[C@@H]1O	inactive
C/C=C1\[C@H](O[C@@H]2O[C@H](CO)[C@@H](O)[C@H](O)[C@H]2O)OC=C(C(=O)OC)[C@H]1CC(=O)OC	inactive
CC1(C)CC[C@]2(C(=O)O)CC[C@]3(C)C(=CCC4[C@@]5(C)C[C@H](O)[C@H](O[C@@H]6OC[C@H](O)[C@H](O)[C@H]6O)[C@@](C)(CO)C5CC[C@]43C)[C@@H]2C1 (stereo not given in full)	inactive
N#CCc1ccc(O)cc1O[C@@H]1O[C@H](CO)[C@@H](O)[C@H](O)[C@H]1O	inactive
Cn1ccnc1CCOC(c1cc2nccc(C(=O)O)c2[nH]1)c1ccccc1Cl (stereo not given)	inactive
COc1c(C(CC(C)C)OC(C)=O)ccc(Oc2c(O)cc(C)cc2/C=C/C(C)=O)c1C(=O)O (stereo not given)	11.2 µM (active)
COc1cc(C2c3cc(O)c(OC)cc3CC(CO)C2CO)ccc1O (stereo not given)	inactive
OCc1ccccc1O[C@@H]1O[C@H](CO)[C@@H](O)[C@H](O)[C@H]1O	inactive
C[C@@H]1CC[C@]2(C(=O)O)CC[C@]3(C(=O)O)C(=CCC4[C@@]5(C)CC[C@H](O[C@@H]6O[C@@H](C)[C@H](O[C@@H]7O[C@H](CO)[C@@H](O)[C@H](O)[C@H]7O)[C@@H](O)[C@H]6O)C(C)(C)C5CC[C@]43C)C2[C@H]1C (stereo not given in full)	inactive
